Measurements: PubChem BioAssay (Tox21)
Values joined by “and” are separate entries in the source; they are usually repeats but may differ in a detail not shown here. Equal values may be shown once. More than one record can exist for a structure, and the calls need not agree. Active and inactive are the calls of the source. Where a call stands in place of a potency, no number is given. Unless noted, calls follow the shape of the dose curve; as a rule, active = well fitted curve in the direction sought with a large enough effect in the repeat runs; inconclusive = weak or mixed curves; inactive = no such curve, though single readings can be large; an effect the other way counts as inactive or inconclusive.

Tests used:
[1] = qHTS assay to identify small molecule antagonists of the glucocorticoid receptor (GR) signaling pathway - cell viability counter screen (AID 720693); also: nearly all actives have a fitted effect of over 55% in size
[2] = qHTS assay for identifying genotoxic compounds that show differential cytotoxicity against isogenic chicken DT40 cell lines with known DNA damage response pathways - wild type cell line (AID 743012); also: nearly all actives have a fitted effect of over 60% in size; also: potency is read from the fitted curve at half-maximal effect
Procedure, shortened: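 Cytotoxicity in repair-proficient parental chicken DT40 cells serves as the comparator for Rad54/Ku70- and Rev3-deficient lines. Cells were exposed to compounds for 40 h at 37 C/5% CO2, and ATP-based luminescence (CellTiter-Glo) measured viability.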

[3] = qHTS assay for identifying genotoxic compounds that show differential cytotoxicity against isogenic chicken DT40 cell lines with known DNA damage response pathways - Rev3 mutant cell line (AID 743014); also: nearly all actives have a fitted effect of over 55% in size; also: potency is read from the fitted curve at half-maximal effect
[4] = qHTS assay for identifying genotoxic compounds that show differential cytotoxicity against isogenic chicken DT40 cell lines with known DNA damage response pathways - Rad54/Ku70 mutant cell line (AID 743015); also: nearly all actives have a fitted effect of over 60% in size; also: potency is read from the fitted curve at half-maximal effect
[5] = biological target: Androgen receptor (Homo sapiens) (UniProt P10275); experiment: qHTS assay to identify small molecule agonists of the androgen receptor (AR) signaling pathway (AID 743036; active = well fitted activation curve with a large enough effect in the signal ratio in the repeat runs, with a control signal flat, not every such curve was filed as active; inconclusive = weak or mixed curves, or effect the other way; inactive = no such curve, though single readings can be large or run the other way; the % refers to the signal ratio)
Chain of Androgen receptor (Homo sapiens) (P10275 whole entry, looked up): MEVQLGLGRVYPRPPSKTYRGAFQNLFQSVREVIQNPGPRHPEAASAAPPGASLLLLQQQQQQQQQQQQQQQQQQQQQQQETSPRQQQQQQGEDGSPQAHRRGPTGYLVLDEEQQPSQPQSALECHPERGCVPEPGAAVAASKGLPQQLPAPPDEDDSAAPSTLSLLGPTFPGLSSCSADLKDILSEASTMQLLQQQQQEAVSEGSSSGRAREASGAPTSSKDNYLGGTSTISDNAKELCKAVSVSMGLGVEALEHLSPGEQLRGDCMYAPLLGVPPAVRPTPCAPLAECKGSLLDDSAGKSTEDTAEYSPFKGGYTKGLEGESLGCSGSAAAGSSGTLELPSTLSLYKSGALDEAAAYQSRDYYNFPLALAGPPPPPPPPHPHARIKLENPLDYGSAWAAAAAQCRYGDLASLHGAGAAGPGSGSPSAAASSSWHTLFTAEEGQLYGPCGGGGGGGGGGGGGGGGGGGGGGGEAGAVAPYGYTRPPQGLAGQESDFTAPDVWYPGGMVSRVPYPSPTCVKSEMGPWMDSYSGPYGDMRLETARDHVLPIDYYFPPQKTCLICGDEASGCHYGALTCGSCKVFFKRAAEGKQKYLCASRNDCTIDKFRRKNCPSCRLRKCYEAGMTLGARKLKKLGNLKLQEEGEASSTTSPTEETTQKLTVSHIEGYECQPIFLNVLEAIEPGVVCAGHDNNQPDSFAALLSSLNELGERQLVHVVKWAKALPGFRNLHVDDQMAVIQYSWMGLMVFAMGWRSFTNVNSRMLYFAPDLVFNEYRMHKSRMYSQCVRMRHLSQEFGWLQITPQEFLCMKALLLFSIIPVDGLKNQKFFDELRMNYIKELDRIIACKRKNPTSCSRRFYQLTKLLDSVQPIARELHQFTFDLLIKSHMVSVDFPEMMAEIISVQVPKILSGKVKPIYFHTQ
Procedure, shortened: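 Fluorescence from a beta-lactamase FRET substrate served as read-out in AR-UAS-bla GripTite HEK293 cells. Cells were treated with DMSO-dissolved compounds for 16 h at 37C, then with LiveBLAzer B/G substrate for 2 h at room temperature.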

[6] = biological target: Androgen receptor (Homo sapiens) (UniProt P10275); experiment: qHTS assay to identify small molecule agonists of the androgen receptor (AR) signaling pathway using the MDA cell line (AID 743040; also: nearly all actives have a fitted effect of over 20% in size); conditions: MDA-kb2 AR-luc cells, MMTV luciferase, 16 h; activity change: at 70.3 µM (top of the series), stronger effect = higher value
Procedure, shortened: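 Luciferase agonist assay: 16 h compound exposure at 37C without CO2 in MDA-kb2 AR-luc cells, whose MMTV promoter responds to both AR and GR. Luminescence measured after 30 min room-temperature incubation with ONE-Glo.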

[7] = qHTS assay to identify small molecule antagonists of the androgen receptor (AR) signaling pathway using the MDA cell line - cell viability counter screen (AID 743041; also: nearly all actives have a fitted effect of over 45% in size)
Procedure, shortened: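 Viability read by CellTiter-Fluor fluorescence in the same wells as the antagonist screen, added after 15.5 h of a 16 h, 37C exposure. Human breast carcinoma MDA-kb2 AR-luc cells, compounds co-dosed with agonist R1881.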

[8] = qHTS assay to identify small molecule antagonists of the thyroid receptor (TR) signaling pathway (AID 743065); also: nearly all actives have a fitted effect of over 55% in size; also: potency is read from the fitted curve at half-maximal effect
Procedure, shortened: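 Antagonism measured as loss of luciferase signal in GH3 cells stably carrying a TRE-luciferase reporter, co-treated with compound and T3 (1 nM final) for 23.5 h at 37 C. Viability was read in the same well by CellTiter-Fluor.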

[9] = tested on: thyroid hormone receptor (rat, GH3 cells); experiment: qHTS assay to identify small molecule agonists of the thyroid receptor (TR) signaling pathway (AID 743066; calls by dose curve)
[10] = biological target: Estrogen receptor (Homo sapiens) (UniProt P03372); experiment: qHTS assay to identify small molecule antagonists of the estrogen receptor alpha (ER-alpha) signaling pathway (AID 743069; active = well fitted curve in the direction sought with a large enough effect in the signal ratio in the repeat runs, not every such curve was filed as active; inconclusive = weak or mixed curves, or effect the other way; inactive = no such curve, though single readings can be large or run the other way; the % refers to the signal ratio; also: potency is read from the fitted curve at half-maximal effect)
Chain of Estrogen receptor (Homo sapiens) (P03372 whole entry, looked up): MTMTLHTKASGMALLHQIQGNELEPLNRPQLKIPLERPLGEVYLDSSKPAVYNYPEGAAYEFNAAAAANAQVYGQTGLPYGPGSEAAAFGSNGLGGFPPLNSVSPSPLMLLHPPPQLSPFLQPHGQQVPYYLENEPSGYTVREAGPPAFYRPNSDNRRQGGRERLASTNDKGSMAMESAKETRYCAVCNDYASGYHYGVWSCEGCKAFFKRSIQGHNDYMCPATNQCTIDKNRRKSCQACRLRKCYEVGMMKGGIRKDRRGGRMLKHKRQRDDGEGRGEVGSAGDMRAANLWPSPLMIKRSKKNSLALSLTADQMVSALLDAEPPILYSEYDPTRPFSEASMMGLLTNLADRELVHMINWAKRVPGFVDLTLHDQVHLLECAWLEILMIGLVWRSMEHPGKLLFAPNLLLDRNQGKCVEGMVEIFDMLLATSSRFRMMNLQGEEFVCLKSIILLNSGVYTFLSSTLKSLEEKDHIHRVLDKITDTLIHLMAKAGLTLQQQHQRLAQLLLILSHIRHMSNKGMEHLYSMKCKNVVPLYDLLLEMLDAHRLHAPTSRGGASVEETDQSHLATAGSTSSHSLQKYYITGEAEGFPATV
Procedure, shortened: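 Antagonist mode: compounds in DMSO were co-added with 17beta-estradiol to ER-alpha-bla HEK293 cells (2% charcoal-stripped serum) and left 18 h at 37C. Reporter inhibition was measured as FRET fluorescence after 2 h LiveBLAzer substrate at room temperature.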

[11] = qHTS assay to identify small molecule antagonists of the estrogen receptor alpha (ER-alpha) signaling pathway - cell viability counter screen (AID 743074; calls by dose curve;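 also: HEK293 cells carrying ER-alpha-UAS-bla reporter stimulated with 17beta-estradiol; nearly all actives have a fitted effect of over 45% in size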; also: potency is read from the fitted curve at half-maximal effect)
[12] = biological target: Estrogen receptor (Homo sapiens) (UniProt P03372); experiment: qHTS assay to identify small molecule agonists of the estrogen receptor alpha (ER-alpha) signaling pathway (AID 743075; calls by dose curve;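 also: HEK293 GripTite cells with ER-alpha and UAS-driven beta-lactamase reporter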; also: potency is read from the fitted curve at half-maximal effect)
[13] = biological target: Estrogen receptor (Homo sapiens) (UniProt P03372); experiment: qHTS assay to identify small molecule agonists of the estrogen receptor alpha (ER-alpha) signaling pathway using the BG1 cell line (AID 743079); also: nearly all actives have a fitted effect of over 20% in size; also: potency is read from the fitted curve at half-maximal effect
[14] = qHTS assay to identify small molecule antagonists of the estrogen receptor alpha (ER-alpha) signaling pathway using the BG1 cell line (AID 743080; calls by dose curve;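 also: BG1 cells stimulated with 17beta-estradiol alongside compound; nearly all actives have a fitted effect of over 25% in size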; also: potency is read from the fitted curve at half-maximal effect)
Procedure, shortened: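 Readout is ONE-Glo luminescence, taken 30 min at room temperature after reagent addition, preceded by a CellTiter-Fluor viability read; BG1-Luc-4E2 cells had received compound and 17beta-estradiol for 21.5 h at 37 C.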

[15] = qHTS assay to identify small molecule antagonists of the estrogen receptor alpha (ER-alpha) signaling pathway using the BG1 cell line - cell viability counter screen (AID 743081);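 also: compound given together with 17beta-estradiol as the ER stimulus; nearly all actives have a fitted effect of over 45% in size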; also: potency is read from the fitted curve at half-maximal effect
[16] = biological target: Aromatase (Homo sapiens) (UniProt P11511); experiment: qHTS assay to identify aromatase inhibitors (AID 743083); also: nearly all actives have a fitted effect of over 55% in size; also: potency is read from the fitted curve at half-maximal effect
Chain of Aromatase (Homo sapiens) (P11511 whole entry, looked up): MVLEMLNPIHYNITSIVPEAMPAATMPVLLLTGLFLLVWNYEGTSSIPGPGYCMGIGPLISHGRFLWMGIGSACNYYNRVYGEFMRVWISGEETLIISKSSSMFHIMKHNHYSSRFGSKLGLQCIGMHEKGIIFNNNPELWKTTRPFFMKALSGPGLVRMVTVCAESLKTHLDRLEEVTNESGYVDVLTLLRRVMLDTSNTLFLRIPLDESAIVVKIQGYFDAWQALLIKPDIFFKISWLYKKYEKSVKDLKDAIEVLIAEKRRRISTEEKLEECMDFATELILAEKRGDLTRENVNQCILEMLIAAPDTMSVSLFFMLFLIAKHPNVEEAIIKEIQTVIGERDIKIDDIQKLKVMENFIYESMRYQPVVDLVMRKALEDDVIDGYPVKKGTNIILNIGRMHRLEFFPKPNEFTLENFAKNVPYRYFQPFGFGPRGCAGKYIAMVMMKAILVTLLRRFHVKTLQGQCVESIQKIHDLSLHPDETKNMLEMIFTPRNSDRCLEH

[17] = qHTS assay to identify aromatase inhibitors - cell viability counter screen (AID 743084); also: potency is read from the fitted curve at half-maximal effect
[18] = qHTS assay to identify small molecule antagonists of the androgen receptor (AR) signaling pathway - cell viability counter screen (AID 743033; also: nearly all actives have a fitted effect of over 45% in size; also: potency is read from the fitted curve at half-maximal effect)
[19] = qHTS assay to identify small molecule antagonists of the thyroid receptor (TR) signaling pathway - cell viability counter screen (AID 743064); also: nearly all actives have a fitted effect of over 50% in size; also: potency is read from the fitted curve at half-maximal effect
Procedure, shortened: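 Fluorescence from CellTiter-Fluor, added after 23.5 h exposure at 37 °C, reported viability of GH3.TRE-Luc cells co-treated with compound and 1 nM T3. Measured in the same wells as the luciferase TR readout.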

[20] = biological target: Androgen receptor (Homo sapiens) (UniProt P10275); experiment: qHTS assay to identify small molecule antagonists of the androgen receptor (AR) signaling pathway (AID 743035; active = well fitted inhibition curve with a large enough effect in the signal ratio in the repeat runs, not every such curve was filed as active; inconclusive = weak or mixed curves, or effect the other way; inactive = no such curve, though single readings can be large or run the other way; the % refers to the signal ratio)
Procedure, shortened: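 Steps: seed AR-UAS-bla GripTite HEK293 cells, incubate 4 h at 37C; pin in test compound, then add agonist R1881; incubate 16 h at 37C; add LiveBLAzer B/G FRET substrate, 2 h at room temperature; read fluorescence.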

Compound | Potency [1] | Potency [2] | Potency [3] | Potency [4] | Potency [5] | Potency [6] | Potency [7] | Potency [8] | Potency [9] | Potency [10] | Potency [11] | Potency [12] | Potency [13] | Potency [14] | Potency [15] | Potency [16] | Potency [17] | Potency [18] | Potency [19] | Potency [20]
CCCCNC(=O)n1c(NC(=O)OC)nc2ccccc21 | inactive | 9.64 µM (active) and 8.63 µM (active) | 5.42 µM (active) and 6.86 µM (active) | 6.82 µM (active) and 8.63 µM (active) | inactive | inactive | inactive | 7.66 µM (active) and 8.63 µM (active) | inactive | inactive | inactive | inactive | 34.4 µM (active) | inactive | inactive | inactive | inactive | – | – | –
CCOc1cc(Oc2ccc(C(F)(F)F)cc2Cl)ccc1[N+](=O)[O-] | inactive | 54.5 µM (active) | inactive | 54.5 µM (active) | – | – | inactive | – | inactive | inactive | inactive | inactive | – | 31 µM (active) | inactive | inactive | inactive | inactive | – | –
c1nc[nH]n1 | inactive | inactive | inactive | inactive | – | – | inactive | – | – | inactive | inactive | inactive | inactive | inactive | inactive | inactive | inactive | inactive | inactive | –
Oc1cc(Cl)ccc1Cl | inactive | inactive | inactive | inactive | – | – | inactive | – | inactive | – | – | – | – | – | inactive | inactive | inactive | inactive | inactive | –
Cc1c(COC(=O)[C@@H]2[C@H](/C=C(\Cl)C(F)(F)F)C2(C)C)cccc1-c1ccccc1 | inactive | inactive | inactive | inactive | – | – | inactive | 15 µM (active) and 15.3 µM (active) | inactive | inactive | 26.9 µM (active) | inactive | inactive | – | inactive | inactive | inactive | inactive | – | –
CN(C)C(=O)Nc1ccc(Cl)cc1 | inactive | inactive | – | – | – | – | inactive | inactive | inactive | – | inactive | – | – | – | inactive | inactive | inactive | inactive | inactive | –
COP(=S)(OC)Oc1ccc([N+](=O)[O-])cc1 | inactive | – | – | – | – | – | inactive | – | inactive | inactive | inactive | inactive | 48.6 µM (active) and inactive | inactive | inactive | inactive | inactive | inactive | inactive | –
c1cc(OCC2CO2)ccc1Cc1ccc(OCC2CO2)cc1 (stereo not given) | – | 13.7 µM (active) | 2.44 µM (active) and 1.54 µM (active) | 61.4 µM (active) and 15.4 µM (active) | inactive | inactive | inactive | 24.4 µM (active) and 21.7 µM (active) | inactive | – | inactive | inactive | inactive | inactive | inactive | inactive | – | inactive | 43.5 µM (active) and 48.6 µM (active) | inactive
CCC(C)c1cc([N+](=O)[O-])cc([N+](=O)[O-])c1O (stereo not given) | inactive | inactive and 27.3 µM (active) | inactive and 30.6 µM (active) | inactive and 27.3 µM (active) | – | – | – | – | inactive | inactive and 6.92 µM [inhibitor] (active) | inactive | inactive | inactive | inactive | inactive and 4.86 µM (active) | inactive and 30.6 µM (active) | inactive and 27.3 µM (active) | inactive and 19.5 µM (active) | 27.3 µM (active) | –
O=C1C=CC(=O)C=C1 | inactive | inactive and 9.69 µM (active) | inactive and 9.69 µM (active) | inactive and 10.9 µM (active) | – | – | inactive | – | inactive | – | inactive | – | – | – | inactive | inactive | inactive | inactive | inactive | –
CCC(C)(c1ccc(O)cc1)c1ccc(O)cc1 | inactive | 27.3 µM (active) | 61.1 µM (active) and 34.4 µM (active) | 30.6 µM (active) | – | – | inactive | 61.1 µM (active) | inactive | 616 nM [inconclusive] (active) and 309 nM [inconclusive] (active) | inactive | 195 nM [inconclusive] (active) and 1.95 µM [inconclusive] (active) | 243 nM (active) and 273 nM (active) | inactive | inactive | 61.1 µM (active) and inactive | inactive | inactive | – | –
Cc1cccc(N)c1N | inactive | inactive and 19.3 µM (active) | 19.3 µM (active) | 21.7 µM (active) | – | – | inactive | – | inactive | – | inactive | – | – | – | inactive | inactive | inactive | inactive | inactive | –
CC(C)(C)c1ccccc1O | inactive | – | 61.1 µM (active) | inactive | – | – | inactive | inactive | inactive | – | inactive | – | – | – | inactive | inactive | inactive | inactive | inactive | –
C=CC(=O)OCCO | inactive | – | inactive | inactive and 43.3 µM (active) | – | – | inactive | inactive | inactive | – | inactive | – | – | – | inactive | – | – | inactive | inactive | –
